# From the supplement of paper PMC10849652
# The full data set covers some 8,800 targets. This sample favours those with a hit. About 0.5% of all pairs of compound and target were hits. A number with no mark means an inactive call.
# Legend:
# Assay in all cases: log2 fold change, soluble protein after heating vs DMSO (PISA); higher = thermal stabilisation; K562 lysate, 10 uM; active = over 0.2 and 3.5 SD of the protein, either way, in both replicates (recomputed)
# nilotinib = compound: Cc1cn(-c2cc(NC(=O)c3ccc(C)c(Nc4nccc(-c5cccnc5)n4)c3)cc(C(F)(F)F)c2)cn1 [nilotinib]
# How it was run: (§1)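 The values are log-two fold changes in thermal stability compared with solvent controls and come from duplicates. They were obtained by TMTpro 16plex LC-MS/MS, with channel sums equalised, on the supernatant after 21,000xg for 90 min. That supernatant came from crude K562 extract at 1 mg/mL protein treated with 10 μM compound for 30 min, heated for 3 min across 48°C-58°C, pooled and brought to 0.5% NP-40 at 4°C.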
# [1] = compound: Cc1nc(Nc2n[nH]c3c2CN(C(=O)N[C@H](CN(C)C)c2ccccc2)C3(C)C)c2sccc2n1
# How it was run: as §1
# dasatinib = compound: Cc1nc(Nc2ncc(C(=O)Nc3c(C)cccc3Cl)s2)cc(N2CCN(CCO)CC2)n1 [dasatinib]
# How it was run: as §1
# [2] = compound: Cc1ncc(-c2ccnc(Nc3ccc(S(C)(=O)=O)cc3)n2)n1C(C)C
# How it was run: as §1
# [3] = compound: Cn1cc(-c2ccc3c(c2)CCN3C(=O)Cc2cccc(C(F)(F)F)c2)c2c(N)ncnc21
# How it was run: as §1
# quisinostat = compound: Cn1cc(CNCC2CCN(c3ncc(C(=O)NO)cn3)CC2)c2ccccc21 [quisinostat]
# How it was run: as §1
# tipifarnib = compound: Cn1cncc1[C@@](N)(c1ccc(Cl)cc1)c1ccc2c(c1)c(-c1cccc(Cl)c1)cc(=O)n2C [tipifarnib]
# How it was run: as §1
# [4] = compound: NC(=O)Nc1cc(-c2cccc(F)c2)sc1C(=O)N[C@H]1CCCNC1
# How it was run: as §1
# [5] = compound: NC(=O)c1cnc(N[C@@H]2CCCC[C@@H]2N)nc1Nc1cccc(-n2nccn2)c1
# How it was run: as §1
# [6] = compound: NC1(c2ccc(-c3nc4ccn5c(=O)[nH]nc5c4cc3-c3ccccc3)cc2)CCC1
# How it was run: as §1
# [7] = compound: NCC(=O)Nc1ccc(-n2nc(C(F)(F)F)cc2-c2ccc3c(ccc4ccccc43)c2)cc1
# How it was run: as §1
# vorinostat = compound: O=C(CCCCCCC(=O)Nc1ccccc1)NO [vorinostat]
# How it was run: as §1
# silmitasertib = compound: O=C(O)c1ccc2c(c1)nc(Nc1cccc(Cl)c1)c1ccncc12 [silmitasertib]
# How it was run: as §1
# [8] = compound: O=C1NC(=O)C(c2cnc3ccccn23)=C1c1cn2c3c(cc(F)cc13)CN(C(=O)N1CCCCC1)CC2
# How it was run: as §1
# entospletinib = compound: c1cn2cc(-c3ccc4cn[nH]c4c3)nc(Nc3ccc(N4CCOCC4)cc3)c2n1 [entospletinib]
# How it was run: as §1
# UniProt Q01628, sequence (Q01628 whole entry, looked up): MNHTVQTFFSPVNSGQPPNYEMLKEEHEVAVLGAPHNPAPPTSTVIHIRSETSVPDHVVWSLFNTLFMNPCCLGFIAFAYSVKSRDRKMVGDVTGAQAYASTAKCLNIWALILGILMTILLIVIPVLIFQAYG
# UniProt Q01581, sequence (Q01581 whole entry, looked up): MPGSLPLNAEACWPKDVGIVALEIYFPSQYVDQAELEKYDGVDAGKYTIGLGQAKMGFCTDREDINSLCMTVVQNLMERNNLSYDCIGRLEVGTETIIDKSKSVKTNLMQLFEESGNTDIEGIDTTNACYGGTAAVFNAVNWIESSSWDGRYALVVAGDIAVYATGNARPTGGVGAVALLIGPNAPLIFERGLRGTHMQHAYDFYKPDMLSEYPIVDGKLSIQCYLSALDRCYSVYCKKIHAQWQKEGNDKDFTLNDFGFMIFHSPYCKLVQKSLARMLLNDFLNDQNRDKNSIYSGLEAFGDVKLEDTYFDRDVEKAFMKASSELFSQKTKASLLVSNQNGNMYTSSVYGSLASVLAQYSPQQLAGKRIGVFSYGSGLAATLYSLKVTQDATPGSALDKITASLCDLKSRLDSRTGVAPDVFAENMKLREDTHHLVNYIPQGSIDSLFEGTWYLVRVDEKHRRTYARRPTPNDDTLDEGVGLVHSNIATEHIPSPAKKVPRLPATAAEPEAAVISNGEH
# UniProt P49915, sequence (P49915 whole entry, looked up): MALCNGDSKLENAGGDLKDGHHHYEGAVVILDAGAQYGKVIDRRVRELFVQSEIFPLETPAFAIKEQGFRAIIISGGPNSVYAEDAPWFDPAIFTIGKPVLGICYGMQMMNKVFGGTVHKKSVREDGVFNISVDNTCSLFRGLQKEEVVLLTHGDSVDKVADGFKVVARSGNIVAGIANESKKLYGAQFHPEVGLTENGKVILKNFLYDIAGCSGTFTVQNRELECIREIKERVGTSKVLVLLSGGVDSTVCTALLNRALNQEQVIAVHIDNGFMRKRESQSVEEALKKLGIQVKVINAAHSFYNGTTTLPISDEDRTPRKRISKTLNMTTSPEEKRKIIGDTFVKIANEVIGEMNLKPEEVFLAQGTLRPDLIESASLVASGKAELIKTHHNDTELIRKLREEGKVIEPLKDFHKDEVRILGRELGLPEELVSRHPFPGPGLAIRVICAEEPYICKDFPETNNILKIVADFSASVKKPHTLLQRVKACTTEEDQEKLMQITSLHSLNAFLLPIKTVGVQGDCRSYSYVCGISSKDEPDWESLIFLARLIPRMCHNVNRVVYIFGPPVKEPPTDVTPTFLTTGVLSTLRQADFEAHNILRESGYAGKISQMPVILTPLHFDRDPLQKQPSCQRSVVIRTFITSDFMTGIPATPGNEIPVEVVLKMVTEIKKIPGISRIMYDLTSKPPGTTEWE
# UniProt A6NDN3, sequence (A6NDN3 whole entry, looked up): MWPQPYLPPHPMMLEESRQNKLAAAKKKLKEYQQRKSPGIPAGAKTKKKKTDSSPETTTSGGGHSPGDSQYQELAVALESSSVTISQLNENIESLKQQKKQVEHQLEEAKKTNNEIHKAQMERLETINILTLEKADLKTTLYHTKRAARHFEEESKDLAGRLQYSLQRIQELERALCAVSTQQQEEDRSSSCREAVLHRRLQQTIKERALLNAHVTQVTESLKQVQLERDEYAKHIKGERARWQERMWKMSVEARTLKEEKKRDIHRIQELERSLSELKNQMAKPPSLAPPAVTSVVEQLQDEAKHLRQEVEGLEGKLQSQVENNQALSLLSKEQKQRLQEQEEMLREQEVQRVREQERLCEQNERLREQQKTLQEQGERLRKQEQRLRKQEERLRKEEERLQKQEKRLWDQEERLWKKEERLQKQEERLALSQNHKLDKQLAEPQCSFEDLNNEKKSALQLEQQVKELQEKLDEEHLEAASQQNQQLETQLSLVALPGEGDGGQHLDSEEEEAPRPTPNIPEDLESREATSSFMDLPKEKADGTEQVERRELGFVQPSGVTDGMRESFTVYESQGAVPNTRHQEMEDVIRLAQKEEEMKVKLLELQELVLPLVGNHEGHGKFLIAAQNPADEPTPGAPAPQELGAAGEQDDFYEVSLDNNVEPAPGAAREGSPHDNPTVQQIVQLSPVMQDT
# UniProt Q16836, sequence (Q16836 whole entry, looked up): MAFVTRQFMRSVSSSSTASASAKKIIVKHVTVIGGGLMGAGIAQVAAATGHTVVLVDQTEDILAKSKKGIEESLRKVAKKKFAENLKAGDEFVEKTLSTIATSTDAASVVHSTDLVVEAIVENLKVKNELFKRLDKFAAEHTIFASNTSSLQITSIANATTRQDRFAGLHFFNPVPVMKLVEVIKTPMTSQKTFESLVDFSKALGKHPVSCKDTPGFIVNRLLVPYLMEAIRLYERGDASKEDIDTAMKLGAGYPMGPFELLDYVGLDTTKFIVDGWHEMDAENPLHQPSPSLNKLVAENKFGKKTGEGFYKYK
# UniProt P55795, sequence (P55795 whole entry, looked up): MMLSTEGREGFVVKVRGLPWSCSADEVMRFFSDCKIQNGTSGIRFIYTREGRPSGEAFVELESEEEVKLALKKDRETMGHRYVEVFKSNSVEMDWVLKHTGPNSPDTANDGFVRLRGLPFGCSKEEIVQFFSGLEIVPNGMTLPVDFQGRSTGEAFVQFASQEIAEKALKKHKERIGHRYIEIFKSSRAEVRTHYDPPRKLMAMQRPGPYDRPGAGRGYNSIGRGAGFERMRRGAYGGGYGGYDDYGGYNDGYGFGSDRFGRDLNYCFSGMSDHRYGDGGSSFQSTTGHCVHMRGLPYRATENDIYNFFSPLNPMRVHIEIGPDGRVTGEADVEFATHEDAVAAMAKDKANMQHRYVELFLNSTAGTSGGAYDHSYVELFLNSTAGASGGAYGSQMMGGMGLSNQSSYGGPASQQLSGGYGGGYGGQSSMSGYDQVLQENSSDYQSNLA
# UniProt P62873, sequence (P62873 whole entry, looked up): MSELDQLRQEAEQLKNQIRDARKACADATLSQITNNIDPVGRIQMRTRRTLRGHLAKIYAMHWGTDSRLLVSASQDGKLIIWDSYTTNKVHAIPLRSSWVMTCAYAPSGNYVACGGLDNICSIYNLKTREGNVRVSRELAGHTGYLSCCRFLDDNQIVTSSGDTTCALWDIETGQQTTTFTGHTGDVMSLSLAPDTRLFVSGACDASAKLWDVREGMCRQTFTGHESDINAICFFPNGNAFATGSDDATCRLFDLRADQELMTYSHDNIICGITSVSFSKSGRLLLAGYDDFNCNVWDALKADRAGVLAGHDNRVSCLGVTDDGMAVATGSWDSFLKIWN
# UniProt O75367, sequence (O75367 whole entry, looked up): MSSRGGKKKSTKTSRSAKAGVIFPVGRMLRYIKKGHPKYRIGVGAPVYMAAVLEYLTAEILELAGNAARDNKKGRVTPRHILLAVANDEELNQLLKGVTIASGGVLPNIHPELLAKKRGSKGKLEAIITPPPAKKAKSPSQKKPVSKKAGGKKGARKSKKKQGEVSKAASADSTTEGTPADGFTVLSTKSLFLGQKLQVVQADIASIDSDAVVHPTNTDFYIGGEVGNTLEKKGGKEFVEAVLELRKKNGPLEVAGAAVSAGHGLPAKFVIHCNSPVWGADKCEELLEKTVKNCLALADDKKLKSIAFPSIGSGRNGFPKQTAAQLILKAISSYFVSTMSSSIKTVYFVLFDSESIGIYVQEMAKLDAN
# UniProt Q9NPR9, sequence (Q9NPR9 whole entry, looked up): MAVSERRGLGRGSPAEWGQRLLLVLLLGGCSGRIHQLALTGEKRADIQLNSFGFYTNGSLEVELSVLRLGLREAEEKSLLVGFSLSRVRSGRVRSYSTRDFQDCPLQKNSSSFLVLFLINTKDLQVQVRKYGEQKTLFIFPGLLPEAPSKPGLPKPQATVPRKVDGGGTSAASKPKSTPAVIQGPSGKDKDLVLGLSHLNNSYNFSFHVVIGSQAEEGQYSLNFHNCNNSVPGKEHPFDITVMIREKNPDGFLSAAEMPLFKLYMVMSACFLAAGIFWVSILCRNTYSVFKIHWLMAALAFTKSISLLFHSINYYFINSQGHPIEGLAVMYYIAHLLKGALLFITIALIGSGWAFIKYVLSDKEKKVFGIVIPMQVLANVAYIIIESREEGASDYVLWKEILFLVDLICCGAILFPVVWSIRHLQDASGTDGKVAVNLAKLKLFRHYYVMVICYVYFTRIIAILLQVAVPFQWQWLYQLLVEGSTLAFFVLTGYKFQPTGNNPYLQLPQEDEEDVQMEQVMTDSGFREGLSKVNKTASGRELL
# UniProt Q8NEC7, sequence (Q8NEC7 whole entry, looked up): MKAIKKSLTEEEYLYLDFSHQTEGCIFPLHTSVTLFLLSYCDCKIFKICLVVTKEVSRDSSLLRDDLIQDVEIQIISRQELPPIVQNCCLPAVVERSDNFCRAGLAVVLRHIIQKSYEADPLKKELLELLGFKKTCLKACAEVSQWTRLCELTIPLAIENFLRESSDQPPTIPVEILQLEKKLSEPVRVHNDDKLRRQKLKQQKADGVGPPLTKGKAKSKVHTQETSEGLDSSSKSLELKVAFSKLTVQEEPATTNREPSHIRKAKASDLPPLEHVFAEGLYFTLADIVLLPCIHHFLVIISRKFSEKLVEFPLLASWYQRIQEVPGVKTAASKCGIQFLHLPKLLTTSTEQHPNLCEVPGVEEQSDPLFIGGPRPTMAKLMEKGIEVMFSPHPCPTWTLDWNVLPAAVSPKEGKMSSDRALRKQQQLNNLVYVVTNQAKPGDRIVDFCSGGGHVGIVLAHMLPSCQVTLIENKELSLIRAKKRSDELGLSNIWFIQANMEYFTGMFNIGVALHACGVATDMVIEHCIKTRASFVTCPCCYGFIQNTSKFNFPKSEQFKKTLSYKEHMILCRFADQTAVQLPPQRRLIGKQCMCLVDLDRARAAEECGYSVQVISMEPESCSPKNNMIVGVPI
Target,log2 fold change (nilotinib),log2 fold change [1],log2 fold change (dasatinib),log2 fold change [2],log2 fold change [3],log2 fold change (quisinostat),log2 fold change (tipifarnib),log2 fold change [4],log2 fold change [5],log2 fold change [6],log2 fold change [7],log2 fold change (vorinostat),log2 fold change (silmitasertib),log2 fold change [8],log2 fold change (entospletinib)
HNRNPH2 (UniProt P55795),-0.07,0.04,0.049,0.071,0.003,-0.147,-0.003,0.014,-0.037,-0.113,-0.008,-0.243 (active),0.005,-0.054,0.002
IMMT (UniProt C9J406),-0.044,0.09,0.045,0.012,0.051,0.022,-0.03,0,0.023,-0.038,-0.084,0.174,0.092,-0.002,-0.172
GSTCD (UniProt Q8NEC7),0.039,-0.04,-0.003,-0.005,-0.098,-0.053,0.01,0.08,-0.014,-0.008,-0.025,-0.356 (active),0.024,-0.027,-0.066
GOLGA6B (UniProt A6NDN3),0.039,-0.102,0.009,-0.075,0.161,-0.355,0.051,0.106,-0.008,-0.082,0.019,0.117,-0.002,0.353 (active),-0.084
GMPS (UniProt P49915),-0.006,-0.019,-0.016,0,0,0.041,-0.008,0.001,0.001,0.009,0.017,-0.553 (active),0.028,0.002,0.01
GOLPH3 (UniProt Q9H4A6),-0.008,0.008,-0.071,0.044,-0.013,-0.065,-0.039,0.012,-0.023,-0.02,-0.06,-0.06,-0.001,0.023,0.026
GON4L (UniProt Q3T8J9),0.003,0.012,0.025,0.067,0.041,-0.061,-0.01,0.019,-0.02,0.022,-0.051,-0.162,0.066,-0.076,0.067
IFITM3 (UniProt Q01628),0.068,0.055,0.049,-0.013,0.064,-0.069,-0.136,-0.044,-0.133,-0.051,-0.02,0.067,-0.129,0.069,0.059
GTF2I (UniProt P78347),0.001,0.002,-0.042,-0.011,0.035,-0.006,-0.008,0.034,0,-0.014,-0.001,-0.287 (active),0.091,-0.005,-0.017
HMGCS1 (UniProt Q01581),0.003,-0.015,0.02,0.012,-0.005,-0.007,0.001,-0.016,-0.008,-0.018,0.018,0.53 (active),0.011,0.013,-0.002
H2AFY (UniProt O75367),0.013,0.003,-0.087,-0.003,0.005,-0.099,0.005,0.058,0.001,-0.034,0.008,0.142,-0.029,-0.02,0.079
HNRNPUL2 (UniProt Q1KMD3),-0.037,0.02,0.002,0.009,-0.005,-0.046,0.008,0,0.004,-0.008,0.029,-0.017,0.022,-0.023,-0.032
HK1 isoform 2 (UniProt P19367),0.011,0,-0.026,-0.005,-0.008,-0.013,0.007,0.008,-0.005,0,0.012,-0.264 (active),0.028,-0.002,0.011
KHK isoform 2 (UniProt P50053),-0.004,0.035,-0.075,-0.02,-0.035,-0.021,-0.043,-0.019,-0.018,-0.023,0.035,0.045,0.018,-0.053,0.033
HADH isoform 2 (UniProt Q16836),-0.028,0.049,0.288 (active),0.031,0.008,0.124,0.032,-0.006,0.029,-0.031,0,-0.029,0.005,0.006,0.022
HDAC1 (UniProt Q13547),0.01,-0.024,-0.021,-0.019,0.028,0.857 (active),-0.041,-0.033,0.03,0.009,0.018,0.644 (active),-0.008,-0.015,0.008
GSK3B isoform 2 (UniProt P49841),-0.06,0.576,-0.023,0.64 (active),-0.028,-0.084,0.003,0,0.061,-0.039,0.02,0.253,0.421,0.657,0.05
GPR108 (UniProt Q9NPR9),0.044,0.033,-0.035,0.011,-0.057,-0.063,-0.088,-0.013,0.046,-0.002,-0.001,-0.024,0.001,-0.007,-0.008
H4C1 (UniProt P62805),0.051,-0.027,-0.063,-0.033,0.048,0.137,0,-0.032,0.01,0.015,0.043,0.09,0.007,-0.038,-0.057
GLUD2 (UniProt P49448),0.053,-0.067,0.013,-0.003,-0.017,0.039,0.047,0.015,0.012,-0.004,0.297 (active),0.096,0.022,0.026,-0.084
GNB1 (UniProt P62873),0.075,0.057,-0.078,0.098,-0.029,0.107,0.019,-0.137,-0.027,-0.018,0.026,0.064,0.041,-0.037,0.054
